Laboratory results from PubChem BioAssay.
Unmarked numbers belong to inactive results. No rule for the calls is given here.

Target: Pantothenate synthetase (Mycobacterium tuberculosis (strain ATCC 25618 / H37Rv)) (UniProt P9WIL5)
Assay: Coupled enzyme confirmation of inhibitors against recombinant Mtb PanC (AID 375);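 also: 0% = full reaction with vehicle and 100% = no enzyme background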
Conditions: coupled enzyme assay; at 10 µM, stronger effect = higher value

Sequence of Pantothenate synthetase (Mycobacterium tuberculosis (strain ATCC 25618 / H37Rv)) (P9WIL5 whole entry, looked up): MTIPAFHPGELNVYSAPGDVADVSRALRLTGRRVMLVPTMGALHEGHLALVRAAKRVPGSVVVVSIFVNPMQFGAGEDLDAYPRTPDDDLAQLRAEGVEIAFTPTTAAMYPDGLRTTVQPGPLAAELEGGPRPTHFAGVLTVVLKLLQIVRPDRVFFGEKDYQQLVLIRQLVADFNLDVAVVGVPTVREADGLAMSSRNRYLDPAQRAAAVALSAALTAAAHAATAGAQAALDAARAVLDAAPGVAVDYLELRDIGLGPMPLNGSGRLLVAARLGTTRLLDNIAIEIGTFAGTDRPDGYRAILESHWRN

Compound	inhibition
Cc1ccc(C)c(NC(=O)CSc2nnc(-c3ccccc3)o2)c1	5%
Cc1onc(-c2ccccc2)c1C(=O)Nc1ccc(S(=O)(=O)N2CCCCC2)cc1	0%
COc1ccc(C(=O)c2ccc(OC)c(N)c2)cc1N	0%
O=c1[nH]c(N2CCCCC2)nc2c1CCCC2	0%
Cc1[nH]c(=O)[nH]c(=O)c1S(=O)(=O)N1c2ccc(F)cc2CCC1C (stereo unspecified)	0%
CC(=O)c1nnn(-c2nc(N3CCCC3)nc(N(c3ccccc3)c3ccccc3)n2)c1C	0%
Cc1nc2c(C(=O)O)cnn2c(C)c1Cc1ccccc1F	0%
Cc1cc(C)nc(NC2=NCC(=O)N2c2ccc(Cl)cc2)n1	0%
O=C(Cn1ncc2c1-c1ccccc1OC2)N1CCc2ccccc21	0%
CCCc1cc(C(=O)Nc2ccc(C(C)=O)cc2)no1	0%
Cc1[nH]c(=O)[nH]c(=O)c1S(=O)(=O)Nc1ccc(Oc2ccccc2)cc1	6%
O=C(O)c1cc2c(s1)CCCC2	0%
Cn1nnnc1SCC(=O)Nc1ccccc1-c1ccccc1	2%
CCOC(=O)N1CCN(c2ncnc3c2[nH]c2ccc(OC)cc23)CC1	0%
CCOC(=O)c1sc(NC(=O)CSc2n[nH]c(-c3ccccc3)n2)c(C#N)c1C	11%
CCCS(=O)(=O)N1CCCC(C(=O)NC2CCCC(C)C2C)C1 (stereo unspecified)	0%
CCC1C(=O)n2nc(-c3ccccc3)cc2N=C1C (stereo unspecified)	0%
CCOc1ccc2nc(N3CCC(C(=O)N4CCN(C5CCCCC5)CC4)CC3)sc2c1	0%
N#Cc1c(/N=C/c2cccs2)sc2c1CCCCC2	0%

Compound	inhibition
O=C(COc1ccccc1)N1CCN(c2ncnc3c2cnn3-c2ccccc2)CC1	0%
Cc1ccc(-c2cc(C(=O)NCc3ccc4c(c3)OCO4)no2)cc1	0%
CCOc1ccc(N(C(C)C(=O)NC2CCCCCC2)S(C)(=O)=O)cc1 (stereo unspecified)	1%
COc1ccc(OC)c(NC(=O)CS(=O)(=O)c2ccccc2)c1	0%
COC(=O)c1cc2oc(C)cc2n1CC(=O)Nc1ccc(C)c(C)c1	0%
COc1ccc(C2CC(c3ccc(Cl)cc3Cl)Nc3nc(N)nn32)cc1 (stereo unspecified)	0%
Cc1oc(-c2ccc(Cl)cc2)cc1-c1nn2c(-c3ccoc3C)nnc2s1	3%
COc1ccc(C2/C(=C(/O)c3ccccc3)C(=O)C(=O)N2C)cc1 (stereo unspecified)	0%
CC(C)Cc1nc(S(=O)(=O)c2ccc(Cl)cc2)c(N2CCOCC2)o1	0%
CCCCN(CC)S(=O)(=O)c1ccc2c(c1)CCCN2C(C)=O	6%
O=C(c1c(F)cccc1F)N(Cc1ccccn1)C1CCCC1	1%
COc1ccc(NC(=O)c2oc3ccccc3c2NC(=O)c2ccco2)cc1	0%
O=c1n(CCCN2CCN(c3cccc(Cl)c3)CC2)nc2ccccn12	0%
CCOc1cccc(OCCCCn2ccnc2)c1	0%
CCc1cc2ccc(C)cc2nc1SCC(=O)N1CCN(C(=O)c2ccco2)CC1	0%
CN(C)/C=N/c1ncnc2c1cnn2-c1ccc(C(F)(F)F)cn1	3%
COC(=O)C1=C(N)Oc2cc(C)n(Cc3ccncc3)c(=O)c2C1c1cccnc1 (stereo unspecified)	0%
O=C(c1ccccc1)c1coc2ccc(O)c(CN3CCOCC3)c12	4%
CCOc1cc(NC(=O)c2ccco2)c(OCC)cc1NC(=O)COc1ccccc1C	0%

Compound	inhibition
CC(=O)c1ccc(NS(=O)(=O)c2ccccc2)cc1	0%
COC(=O)c1ccccc1NC(=O)C1CCN(S(=O)(=O)c2cc(C)ccc2OC)CC1	0%
Cn1c2c(c(=O)n(C)c1=O)C(NC(=O)C(C)(C)C)(C(F)(F)F)C(=O)N2 (stereo unspecified)	0%
CC(C(=O)Nc1ccccc1-c1ccccc1)N1CCOCC1 (stereo unspecified)	1%
N[C@@H](C(=O)N[C@@H]1C(=O)N2C(C(=O)O)=C(Cl)CS[C@H]12)c1ccccc1	2%
Cc1ccc(C2C3CN(C(C)C)CC=C3C(C#N)=C(N)C2(C#N)C#N)cc1 (stereo unspecified)	0%
CC(=O)c1ccc(Oc2cc(C)nc(-n3nc(C)cc3C)n2)cc1	4%
CC(=O)c1c(OCC(=O)O)ccc2c(C)cc(=O)oc12	0%
Cc1cc(C)nc(SCc2ccc3nonc3c2)n1	1%
Cc1ccc(-n2c(Cn3cnc4ccccc43)nnc2SCC(=O)O)cc1	0%
O=C(CN1CCN(c2nc(-c3ccc(F)cc3)cs2)CC1)NCc1ccc2c(c1)OCO2	5%
CC1N=C2c3ccccc3N=C(SCc3cc(=O)n4cc(Cl)ccc4n3)N2C1=O (stereo unspecified)	2%
CCCNC(=O)NC(C(=O)OC)C12CC3CC(CC(C3)C1)C2 (stereo unspecified)	3%
COc1ccc(-n2c(SCC(N)=O)nc3sc4c(c3c2=O)CCN(C)C4)cc1	0%
COc1cc(C(=O)OCC(=O)N(C)Cc2ccccc2)cc(OC)c1OC	0%
CNC(=O)CC(C(=O)O)c1ccc(OCC(C)C)cc1 (stereo unspecified)	1%
COc1cccc(OCCOCCN(C)CCO)c1	2%
CN(CCCC(=O)Nc1ccncc1)S(=O)(=O)c1ccc(Cl)cc1	3%
